Values joined by “and” are separate entries in the source; they are usually repeats but may differ in a detail not shown here. Identical values can stand only once. Records with an inconclusive call do not appear. Active and inactive are the calls of the source. Calls come from the whole dose curve; as a rule, active = well fitted curve in the direction sought with a large enough effect in the repeat runs; inconclusive = weak or mixed curves; inactive = no such curve, though single readings can be large; an effect the other way counts as inactive or inconclusive.
How the values were obtained:
[1] = A CellTox Green Cytotoxicity Assay to monitor cytotoxicity in HEK293 cells - 32 hour (AID 1224881); details: CellTox Green fluorescence; series mostly up to 76.8 µM; note: nearly all actives have a fitted effect of over 40% in size; note: potency is the fitted concentration of half-maximal effect
Method in brief: (§1)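 Seeding of HEK293 cells together with cytotoxicity dye preceded a 5 h incubation at 37 C/5% CO2. Test compounds in DMSO were then added and fluorescence monitored across 40 h.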

[2] = A CellTox Green Cytotoxicity Assay to monitor cytotoxicity in HepG2 cells - 0 hour (AID 1224882); details: CellTox Green fluorescence; series mostly up to 76.8 µM; note: nearly all actives have a fitted effect of over 35% in size
Method in brief: (§2)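 Nonlytic assay: viable cells exclude the dye, so fluorescence scales with cell death. HepG2 at 600 cells/well, compounds added after 5 h, signal read across 40 h.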

[3] = A CellTox Green Cytotoxicity Assay to monitor cytotoxicity in HepG2 cells - 32 hour (AID 1224883); details: CellTox Green fluorescence; series mostly up to 76.8 µM; note: nearly all actives have a fitted effect of over 50% in size; note: potency is the fitted concentration of half-maximal effect
Method in brief: as §2

[4] = A CellTox Green Cytotoxicity Assay to monitor cytotoxicity in HEK293 cells - 8 hour (AID 1224884); details: CellTox Green fluorescence; series mostly up to 76.8 µM; note: nearly all actives have a fitted effect of over 35% in size; note: potency is the fitted concentration of half-maximal effect
Method in brief: as §1

[5] = qHTS RealTime-Glo MT Cell Viability Assay in HepG2 cells - 16 hour (AID 1224885); details: RealTime-Glo luminescence; series mostly up to 76.8 µM; note: nearly all actives have a fitted effect of over 50% in size; note: potency is the fitted concentration of half-maximal effect
Method in brief: (§3)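 Viability was tracked continuously by NanoLuc luminescence from prosubstrate reduced by living HepG2 cells, at successive time points over 40 h of compound exposure. Cells with reagent were preincubated 5 h at 37 °C before compound addition.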

[6] = qHTS RealTime-Glo MT Cell Viability Assay in HEK293 cells - 24 hour (AID 1224886); details: RealTime-Glo luminescence; series mostly up to 76.8 µM; note: nearly all actives have a fitted effect of over 50% in size; note: potency is the fitted concentration of half-maximal effect; for activity change, negative = cytotoxicity: top concentration of the series differs between compounds
Method in brief: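 Viability tracked continuously by luminescence as live cells reduce a prosubstrate for NanoLuc; HEK293 cells preincubated 5 h, compound-treated at 37 C, and read at 0, 8, 16, 24, 32 and 40 h.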

[7] = qHTS RealTime-Glo MT Cell Viability Assay in HEK293 cells - 8 hour (AID 1224887); details: RealTime-Glo luminescence; series mostly up to 76.8 µM; note: nearly all actives have a fitted effect of over 50% in size; note: potency is the fitted concentration of half-maximal effect; for activity change, negative = cytotoxicity: top concentration of the series differs between compounds
Method in brief: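 Tox21 screen in HEK293 using RealTime-Glo MT chemistry, with cells and reagent co-dispensed. Luminescence proportional to viable cell number was captured at intervals during 40 h compound exposure at 37 C.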

[8] = qHTS RealTime-Glo MT Cell Viability Assay in HepG2 cells - 0 hour (AID 1224889); details: RealTime-Glo luminescence; series mostly up to 76.8 µM; note: nearly all actives have a fitted effect of over 50% in size; note: potency is the fitted concentration of half-maximal effect
Method in brief: as §3

[9] = A CellTox Green Cytotoxicity Assay to monitor cytotoxicity in HepG2 cells - 8 hour (AID 1224890); details: CellTox Green fluorescence; series mostly up to 76.8 µM; note: nearly all actives have a fitted effect of over 45% in size; note: potency is the fitted concentration of half-maximal effect
Method in brief: as §2

[10] = A CellTox Green Cytotoxicity Assay to monitor cytotoxicity in HEK293 cells - 16 hour (AID 1224888); details: CellTox Green fluorescence; series mostly up to 76.8 µM; note: nearly all actives have a fitted effect of over 35% in size; note: potency is the fitted concentration of half-maximal effect
Method in brief: as §1
% is set by controls: 0 for no effect and ±100 for the full control effect.

CC1(C)CCC[C@]2(C)[C@H]3CC(=O)O[C@]3(C)CC[C@@H]12
inactive: Potency [2] | Potency [3] | Potency [4] | Potency [5] | Potency [6] | Potency [7] | Potency [8] | Potency [9]
active: Potency [1] 49 µM

O=C(O)c1cc(=O)c2ccccc2o1
inactive: Potency [1] | Potency [2] | Potency [3] | Potency [4] | Potency [5] | Potency [6] | Potency [7] | Potency [10] | Potency [8] | Potency [9]

CC(C)OC(=O)C(O)(CC(=O)O)CC(=O)O
inactive: Potency [1] | Potency [2] | Potency [3] | Potency [4] | Potency [5] | Potency [6] | Potency [7] | Potency [10] | Potency [9]

Cc1ccc(C)cc1
inactive: Potency [1] | Potency [2] | Potency [3] | Potency [4] | Potency [5] | Potency [6] | Potency [7] | Potency [10] | Potency [8] | Potency [9]

C=C(C)c1cccc(C(=C)C)c1
inactive: Potency [1] | Potency [2] | Potency [3] | Potency [4] | Potency [5] | Potency [6] | Potency [7] | Potency [10] | Potency [8] | Potency [9]

CC(CO)Oc1ccccc1 (configuration not stated)
inactive: Potency [1] | Potency [2] | Potency [3] | Potency [4] | Potency [5] | Potency [6] | Potency [7] | Potency [10] | Potency [8] | Potency [9]

CC(C)NC[C@@H](O)COc1ccc(CC(N)=O)cc1
inactive: Potency [1] | Potency [2] | Potency [3] | Potency [4] | Potency [5] | Potency [6] | Potency [7] | Potency [10] | Potency [8] | Potency [9]

CCCCCCCCCCCCCC[N+](C)(C)Cc1ccccc1
inactive: Potency [2]
active: Potency [1] 39.5 µM and 19 µM and 17.8 mM | Potency [3] 35.2 µM and 15.1 µM and 14.1 mM | Potency [4] 55.8 µM and 21.3 µM and 20 mM | Potency [5] 49.7 µM and 21.3 µM and 17.8 mM | Potency [6] 5.58 µM and 6.74 µM and 5.01 mM | Potency [7] 49.7 µM and 20 mM | Potency [10] 44.3 µM and 23.9 µM and 20 mM | Potency [9] 26.8 µM and 20 mM

CCC(C)[O-].CCC(C)[O-].CCOC(=O)/C=C(/C)[O-].[Al+3]
inactive: Potency [1] | Potency [2] | Potency [3] | Potency [4] | Potency [5] | Potency [6] | Potency [7] | Potency [10] | Potency [8] | Potency [9]

CCCCC(CC)CN1CN(CC(CC)CCCC)CC(C)(N)C1 (configuration not stated)
active: Potency [1] 10.7 µM | Potency [3] 19 µM | Potency [4] 15.1 µM | Potency [5] 19 µM | Potency [6] 8.49 µM | Potency [7] 10.7 µM | Potency [10] 13.4 µM | Potency [9] 21.3 µM
inactive: Potency [2]

CN(C)Cc1cc(C(C)(C)C)c(O)c(C(C)(C)C)c1
inactive: Potency [1] | Potency [2] | Potency [3] | Potency [4] | Potency [5] | Potency [6] | Potency [7] | Potency [10] | Potency [9]

O=C(O)O
inactive: cytotoxicity increase [1] -1.24% [at 6.97 µM] | cytotoxicity [2] 0.722% [at 6.97 µM] | cytotoxicity increase [3] -9.49% [at 6.97 µM] | cytotoxicity increase [4] -0.487% [at 6.97 µM] | activity change, negative = cytotoxic [5] -0.68% [at 6.97 µM] | activity change, negative = cytotoxicity [6] -0.471% [at 6.97 µM] | activity change, negative = cytotoxicity [7] 1.73% [at 6.97 µM] | activity change [10] 1.05% [at 6.97 µM, hits give high values] | cytotoxicity increase [9] 4.8% [at 6.97 µM]

C=CC(=O)Nc1cc2c(Nc3ccc(F)c(Cl)c3)ncnc2cc1OCCCN1CCOCC1
active: Potency [1] 12 µM | Potency [3] 6.01 µM | Potency [5] 8.49 µM | Potency [6] 10.7 µM | Potency [7] 9.52 µM | Potency [8] 9.52 µM
inactive: Potency [2] | Potency [4] | Potency [10] | Potency [9]

O=C(O)c1cc(O)c2ccccc2c1O
active: Potency [1] 21.9 µM | Potency [3] 24.5 µM | Potency [5] 19.5 µM | Potency [6] 43.6 µM | Potency [7] 17.4 µM
inactive: Potency [2] | Potency [4] | Potency [10] | Potency [9]

Cc1c(N)cccc1C(F)(F)F
inactive: Potency [1] | Potency [2] | Potency [3] | Potency [4] | Potency [5] | Potency [6] | Potency [7] | Potency [10] | Potency [8] | Potency [9]

Clc1sc(Cl)c(Cl)c1Cl
inactive: Potency [1] | Potency [2] | Potency [3] | Potency [4] | Potency [5] | Potency [6] | Potency [7] | Potency [10] | Potency [8] | Potency [9]

CCCCCC/C=C\CCCCCCCC(=O)O
inactive: Potency [1] | Potency [2] | Potency [3] | Potency [4] | Potency [5] | Potency [6] | Potency [7] | Potency [10] | Potency [8] | Potency [9]

NC(=S)NC(N)=S
inactive: Potency [1] | Potency [2] | Potency [3] | Potency [4] | Potency [5] | Potency [6] | Potency [7] | Potency [10] | Potency [8] | Potency [9]

Cc1cccc(C(=O)O)c1O
inactive: Potency [1] | Potency [2] | Potency [3] | Potency [4] | Potency [5] | Potency [6] | Potency [7] | Potency [10] | Potency [8] | Potency [9]

C#C[C@]1(OC(C)=O)CC[C@H]2[C@@H]3CCC4=C/C(=N/O)CC[C@@H]4[C@H]3CC[C@@]21CC
inactive: Potency [1] | Potency [2] | Potency [3] | Potency [4] | Potency [5] | Potency [10] | Potency [9]
active: Potency [6] 23.9 µM | Potency [7] 21.3 µM
